According to PubChem BioAssay (Tox21):
“And” between values parts separate entries of the source, which are not always exact repeats. Equal values may be shown once. Inconclusive results are not listed. Some compounds were tested as several samples or in several runs, with calls that do not always agree. The source made the active and inactive calls. Unless noted, the call rests on the fitted dose curve; in most records, active means well fitted curve in the direction sought with a large enough effect in the repeat runs; inconclusive means weak or mixed curves; inactive means no such curve, though single readings can be large; an effect the other way counts as inactive or inconclusive.

Legend:
[1] = qHTS assay to identify small molecule agonists of the sonic hedgehog signaling (Shh) pathway (AID 1259368; calls by dose curve;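 further: NIH/3T3-derived 3T3Gli1-Luc cells carrying a stable Gli1-driven firefly luciferase reporter; series mostly up to about 92 µM; nearly all actives have a fitted effect of over 15% in size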)
Procedure, shortened: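 Cells of a mouse NIH/3T3 clone stably expressing luciferase under the Gli1 transcriptional response element are exposed to test chemicals for 24 hr at 37 C. Pathway activation is detected as a rise in luminescence.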

[2] = qHTS assay to identify small molecule antagonists of the sonic hedgehog signaling (Shh) pathway (AID 1259369; calls by dose curve; further: nearly all actives have a fitted effect of over 45% in size; further: potency means the concentration at half of the fitted maximal effect)
Procedure, shortened: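 Cells are plated and held 4hr at 37 C, compounds (DMSO) are pinned in, conditioned medium is added to stimulate the pathway, and after 24hr luciferase reagent is added for 30min before luminescence is read.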

[3] = target: Estrogen receptor beta (Homo sapiens) (UniProt Q92731); assay: qHTS assay to identify small molecule agonists of the estrogen receptor beta (ER-beta) signaling pathway (AID 1259377; active means well fitted activation curve with a large enough effect in the signal ratio in the repeat runs, not every such curve was filed as active; the % refers to the signal ratio; further: potency means the concentration at half of the fitted maximal effect)
Estrogen receptor beta (Homo sapiens), sequence (Q92731 whole entry, looked up): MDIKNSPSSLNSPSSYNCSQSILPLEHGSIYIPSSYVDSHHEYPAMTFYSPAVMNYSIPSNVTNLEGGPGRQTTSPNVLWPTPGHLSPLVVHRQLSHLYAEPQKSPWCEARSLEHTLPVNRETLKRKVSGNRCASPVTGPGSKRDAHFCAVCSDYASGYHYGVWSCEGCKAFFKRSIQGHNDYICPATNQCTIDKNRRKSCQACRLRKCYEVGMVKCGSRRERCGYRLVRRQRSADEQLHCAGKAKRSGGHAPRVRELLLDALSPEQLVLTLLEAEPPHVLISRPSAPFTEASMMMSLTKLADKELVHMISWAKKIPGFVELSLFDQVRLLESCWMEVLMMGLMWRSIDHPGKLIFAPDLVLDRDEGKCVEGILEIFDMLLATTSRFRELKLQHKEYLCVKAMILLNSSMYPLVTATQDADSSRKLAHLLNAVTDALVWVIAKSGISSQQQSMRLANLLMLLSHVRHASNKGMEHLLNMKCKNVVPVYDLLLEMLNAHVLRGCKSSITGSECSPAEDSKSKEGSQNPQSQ
Procedure, shortened: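 Screening used GripTite ER-beta-UAS-bla cells held in 2% charcoal-stripped FBS medium. After overnight (16 hr) compound incubation at 37C, beta-lactamase activity was detected with a FRET substrate by fluorescence.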

[4] = target: Estrogen receptor beta (Homo sapiens) (UniProt Q92731); assay: qHTS assay to identify small molecule antagonists of the estrogen receptor beta (ER-beta) signaling pathway (AID 1259378; active means well fitted inhibition curve with a large enough effect in the signal ratio in the repeat runs, not every such curve was filed as active; the % refers to the signal ratio)
Procedure, shortened: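 Antagonist mode: compounds added to beta-lactamase reporter HEK293T ER-beta-UAS cells stimulated with E2 (1nM final), 16 hr at 37C. LiveBLAzer B/G FRET substrate, 2 hours room temperature, fluorescence read-out.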

[5] = qHTS assay to identify small molecule agonists of the androgen receptor (AR) signaling pathway in the presence of an antagonist - cell viability counter screen (AID 1259379);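 further: MDA-kb2 human breast cancer cells carrying an MMTV luciferase reporter; series mostly up to about 92 µM; nearly all actives have a fitted effect of over 25% in size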
Procedure, shortened: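 Cytotoxicity is assessed by CellTiter-Fluor in MDA-kb2 cells carrying an MMTV-driven luciferase reporter. Cells receive 3.0uM nilutamide plus compounds at 15 concentrations and incubate 16 hr at 37C without CO2 before fluorescence reading.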

[6] = qHTS assay to identify small molecule agonists of the estrogen receptor beta (ER-beta) signaling pathway - cell viability counter screen (AID 1259380); further: nearly all actives have a fitted effect of over 30% in size
Procedure, shortened: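 Cytotoxicity is measured in parallel with the reporter screen: after 16 hr compound exposure at 37C and a 2 hr LiveBLAzer step, CellTiter-Glo is added to the same ER-beta-UAS-bla HEK293T wells and luminescence read after 30 min.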

[7] = target: Androgen receptor (Homo sapiens) (UniProt P10275); assay: qHTS assay to identify small molecule agonists of the androgen receptor (AR) signaling pathway in the presence of an antagonist (AID 1259381; calls by dose curve; further: nearly all actives have a fitted effect of over 15% in size; further: potency means the concentration at half of the fitted maximal effect)
Androgen receptor (Homo sapiens), sequence (P10275 whole entry, looked up): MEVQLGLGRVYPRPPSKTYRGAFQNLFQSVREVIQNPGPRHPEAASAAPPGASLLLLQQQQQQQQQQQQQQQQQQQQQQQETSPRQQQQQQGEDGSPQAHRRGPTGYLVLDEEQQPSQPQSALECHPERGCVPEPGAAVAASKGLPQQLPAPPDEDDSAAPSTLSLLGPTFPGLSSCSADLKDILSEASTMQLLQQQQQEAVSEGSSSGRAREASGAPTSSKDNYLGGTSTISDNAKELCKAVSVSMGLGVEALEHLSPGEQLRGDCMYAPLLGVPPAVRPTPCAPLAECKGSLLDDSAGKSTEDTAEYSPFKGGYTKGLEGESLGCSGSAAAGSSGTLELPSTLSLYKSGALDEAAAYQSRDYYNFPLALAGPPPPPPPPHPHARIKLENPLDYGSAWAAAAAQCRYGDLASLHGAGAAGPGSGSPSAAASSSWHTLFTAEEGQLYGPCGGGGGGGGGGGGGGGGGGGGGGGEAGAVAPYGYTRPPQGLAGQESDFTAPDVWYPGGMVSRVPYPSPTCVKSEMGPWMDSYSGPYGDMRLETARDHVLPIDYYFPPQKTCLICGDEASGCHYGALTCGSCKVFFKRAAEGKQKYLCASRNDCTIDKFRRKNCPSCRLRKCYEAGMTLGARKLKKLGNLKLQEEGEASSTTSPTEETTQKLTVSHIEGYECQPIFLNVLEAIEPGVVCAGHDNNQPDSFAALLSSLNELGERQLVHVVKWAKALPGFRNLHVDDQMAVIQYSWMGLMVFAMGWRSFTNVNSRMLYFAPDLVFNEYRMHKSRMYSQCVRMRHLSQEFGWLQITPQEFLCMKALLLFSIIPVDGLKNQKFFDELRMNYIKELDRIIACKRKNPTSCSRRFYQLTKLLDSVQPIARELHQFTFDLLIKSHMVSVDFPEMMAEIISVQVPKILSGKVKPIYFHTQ
Procedure, shortened: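 Agonist-mode confirmation screen: human MDA-kb2 cells stably expressing luciferase under an MMTV promoter bearing AR and GR response elements, co-treated with 3.0uM nilutamide (final). Luminescence measured after 16hr compound incubation.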

[8] = qHTS assay to identify small molecule antagonists of the estrogen receptor beta (ER-beta) signaling pathway - cell viability counter screen (AID 1259382);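 further: HEK293T cells carrying ER-beta-UAS-bla reporter stimulated with estradiol; series mostly up to about 92 µM; nearly all actives have a fitted effect of over 55% in size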
Procedure, shortened: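 Cytotoxicity counter screen multiplexed with the beta-lactamase antagonist assay: GripTite HEK293T ER-beta-bla cells were treated 16 hr with test chemicals in the presence of 1nM 17-beta-estradiol, and viability was measured by CellTiter-Glo.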

[9] = target: Thyrotropin receptor (Homo sapiens) (UniProt P16473); assay: qHTS assay to identify small molecule antagonists of the thyroid stimulating hormone receptor (TSHR) signaling pathway (AID 1259385; calls by dose curve; further: nearly all actives have a fitted effect of over 20% in size)
Thyrotropin receptor (Homo sapiens), sequence (P16473 whole entry, looked up): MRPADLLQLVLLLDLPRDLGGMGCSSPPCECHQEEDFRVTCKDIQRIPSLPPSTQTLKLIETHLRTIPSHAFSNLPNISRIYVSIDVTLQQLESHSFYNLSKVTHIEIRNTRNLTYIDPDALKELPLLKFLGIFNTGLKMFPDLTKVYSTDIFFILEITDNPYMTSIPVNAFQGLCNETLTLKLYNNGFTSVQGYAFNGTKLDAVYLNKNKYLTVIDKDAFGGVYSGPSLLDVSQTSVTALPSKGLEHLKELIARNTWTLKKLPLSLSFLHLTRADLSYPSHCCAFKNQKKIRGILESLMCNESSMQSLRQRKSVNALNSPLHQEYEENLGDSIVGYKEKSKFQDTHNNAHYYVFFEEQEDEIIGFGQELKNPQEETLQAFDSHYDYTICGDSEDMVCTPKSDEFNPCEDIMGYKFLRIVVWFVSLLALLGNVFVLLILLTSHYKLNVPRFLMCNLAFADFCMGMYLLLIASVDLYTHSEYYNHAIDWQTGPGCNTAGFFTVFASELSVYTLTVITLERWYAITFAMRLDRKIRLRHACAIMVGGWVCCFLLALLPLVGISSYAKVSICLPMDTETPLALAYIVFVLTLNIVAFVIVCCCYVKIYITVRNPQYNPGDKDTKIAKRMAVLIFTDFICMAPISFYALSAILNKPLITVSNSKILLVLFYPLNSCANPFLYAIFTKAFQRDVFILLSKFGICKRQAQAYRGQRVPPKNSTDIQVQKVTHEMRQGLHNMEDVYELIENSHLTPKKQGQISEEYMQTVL
Procedure, shortened: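 Antagonist mode: compound-treated TSHR-expressing HEK293 cells were stimulated with 1.5 ng/mL TSH (final) in presence of Ro20-1724 for 30 min at RT. HTRF cAMP detection after 1 h; each compound tested at 15 concentrations, triplicate.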

[10] = qHTS assay to identify small molecule agonists of the estrogen receptor alpha (ER-alpha) signaling pathway in the presence of an antagonist - cell viability counter screen (AID 1259386);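 further: series mostly up to about 92 µM; cells exposed to compounds for 22 h at 37 °C before the viability read; nearly all actives have a fitted effect of over 30% in size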
Procedure, shortened: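 Cytotoxicity was measured in parallel with the ERE-luciferase agonist screen, in the same wells. The cells were VM7Luc4E2, which endogenously express ER-alpha, and treatment was with compounds plus 10.0nM ICI-182,780 for 22hr.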

[11] = target: Progesterone receptor (Homo sapiens) (UniProt P06401); assay: qHTS assay to identify small molecule agonists of the progesterone receptor (PR) signaling pathway (AID 1346784; calls by dose curve; further: nearly all actives have a fitted effect of over 30% in size; further: potency means the concentration at half of the fitted maximal effect)
Progesterone receptor (Homo sapiens), sequence (P06401 whole entry, looked up): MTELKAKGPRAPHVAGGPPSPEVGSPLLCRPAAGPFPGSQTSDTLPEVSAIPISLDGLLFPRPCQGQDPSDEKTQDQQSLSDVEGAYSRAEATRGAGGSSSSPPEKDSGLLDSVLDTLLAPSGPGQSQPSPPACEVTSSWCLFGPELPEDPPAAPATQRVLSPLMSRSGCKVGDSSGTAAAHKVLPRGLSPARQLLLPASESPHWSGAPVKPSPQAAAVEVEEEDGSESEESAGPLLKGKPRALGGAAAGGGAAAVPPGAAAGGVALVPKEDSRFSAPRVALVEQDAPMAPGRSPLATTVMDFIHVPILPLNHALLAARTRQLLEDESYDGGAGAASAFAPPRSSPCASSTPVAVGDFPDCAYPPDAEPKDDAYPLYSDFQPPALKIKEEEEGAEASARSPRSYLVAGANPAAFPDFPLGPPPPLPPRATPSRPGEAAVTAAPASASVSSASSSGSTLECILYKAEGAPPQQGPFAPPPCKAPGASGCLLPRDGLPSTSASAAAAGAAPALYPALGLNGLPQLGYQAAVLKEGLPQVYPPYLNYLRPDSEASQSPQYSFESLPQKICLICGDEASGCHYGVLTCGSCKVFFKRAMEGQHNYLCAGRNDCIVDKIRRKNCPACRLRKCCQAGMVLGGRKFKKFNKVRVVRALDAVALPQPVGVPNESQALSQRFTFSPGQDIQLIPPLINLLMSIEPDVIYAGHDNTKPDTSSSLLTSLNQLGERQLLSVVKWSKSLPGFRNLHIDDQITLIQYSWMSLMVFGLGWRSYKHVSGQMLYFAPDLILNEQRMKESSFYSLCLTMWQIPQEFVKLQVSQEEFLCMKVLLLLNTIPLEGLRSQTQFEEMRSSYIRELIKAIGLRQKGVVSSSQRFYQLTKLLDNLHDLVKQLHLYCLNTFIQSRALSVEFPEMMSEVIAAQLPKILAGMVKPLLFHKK
Procedure, shortened: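 Seed PR-UAS-bla HEK 293T cells (2% charcoal-stripped FBS), incubate 6 hr at 37C; add compounds in DMSO, 16 hr at 37C; add LiveBLAzer B/G substrate, 2 hr RT; read fluorescence intensity.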

[12] = qHTS assay to identify small molecule antagonists of the progesterone receptor (PR) signaling pathway - cell viability counter screen (AID 1346798); further: series mostly up to about 92 µM; nearly all actives have a fitted effect of over 50% in size
Procedure, shortened: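 Measures cytotoxicity in parallel with the PR antagonist reporter read: HEK293T PR-UAS-bla cells get compound and R5020 for 16 hr, and remaining viable cells are quantified by CellTiter-Glo luminescence.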

[13] = qHTS assay to identify small molecule agonists of the progesterone receptor (PR) signaling pathway - cell viability counter screen (AID 1346799; calls by dose curve; further: nearly all actives have a fitted effect of over 45% in size)
Procedure, shortened: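 Using the same plates as the PR reporter screen, HEK293T PR-UAS-bla cells received compounds for 16 hr at 37C and were then lysed with CellTiter-Glo; luminescence was read 30 min later at room temperature.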

[14] = qHTS assay to identify small molecule agonists of the TGF-beta/Smad signaling pathway - cell viability counter screen (AID 1346829); further: top concentration of the series differs between compounds; nearly all actives have a fitted effect of over 45% in size
Procedure, shortened: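 HEK 293T SBE-bla line, 5 hr compound exposure at 37 C, multiplexed CellTiter-Glo viability read by luminescence.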

[15] = qHTS assay to identify small molecule agonists of the TGF-beta/Smad signaling pathway (AID 1346859; active means well fitted activation curve with a large enough effect in the signal ratio in the repeat runs, not every such curve was filed as active; the % refers to the signal ratio; further: series mostly up to about 77 µM)
Procedure, shortened: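 Beta-lactamase reporter activity downstream of Smad binding elements was measured in stably transfected HEK 293T cells; compounds were incubated for 5 hr, substrate for 2 hr at room temperature.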

[16] = target: Thyrotropin-releasing hormone receptor (Homo sapiens) (UniProt P34981); assay: qHTS assay to identify small molecule antagonists of the thyrotropin-releasing hormone receptor (TRHR) signaling pathway (AID 1346877; active means well fitted inhibition curve with a large enough effect in the repeat runs, not every such curve was filed as active; further: series mostly up to about 51 µM)
Thyrotropin-releasing hormone receptor (Homo sapiens), sequence (P34981 whole entry, looked up): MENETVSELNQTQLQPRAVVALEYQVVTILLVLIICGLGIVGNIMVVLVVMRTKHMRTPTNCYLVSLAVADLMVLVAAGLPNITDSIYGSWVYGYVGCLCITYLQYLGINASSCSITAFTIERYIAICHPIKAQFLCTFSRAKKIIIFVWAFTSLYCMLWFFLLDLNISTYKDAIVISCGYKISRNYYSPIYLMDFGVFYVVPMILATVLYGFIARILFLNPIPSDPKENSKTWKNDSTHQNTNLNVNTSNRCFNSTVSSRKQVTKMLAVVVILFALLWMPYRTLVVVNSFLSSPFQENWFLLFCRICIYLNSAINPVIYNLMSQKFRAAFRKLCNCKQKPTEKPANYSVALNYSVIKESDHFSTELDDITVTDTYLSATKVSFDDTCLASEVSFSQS
Procedure, shortened: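 Antagonism is measured as suppression of the calcium response to 1 nM TRH in TRHR-HEK293 cells that have been dye-loaded for 2 h at 37 °C after overnight plating. Each compound is tested at 15 concentrations in triplicate.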

[17] = qHTS assay to identify small molecule agonists or antagonists of the thyroid stimulating hormone receptor (TSHR) signaling pathway - wild type cell line counter screen (AID 1259384; calls by dose curve)
Procedure, shortened: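 Counter screen in untransfected Hek293: compounds (15-point titration, triplicate) plus phosphodiesterase inhibitor Ro20-1724 added after 18 h plating; 30 min RT. Intracellular cAMP via competitive d2/cryptate immunoassay, 1 h incubation.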

[18] = target: Progesterone receptor (Homo sapiens) (UniProt P06401); assay: qHTS assay to identify small molecule antagonists of the progesterone receptor (PR) signaling pathway (AID 1346795; active means well fitted inhibition curve with a large enough effect in the signal ratio in the repeat runs, not every such curve was filed as active; the % refers to the signal ratio; further: potency means the concentration at half of the fitted maximal effect)
Procedure, shortened: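 Screening used a GripTite HEK293T line with PR-responsive UAS-beta-lactamase. Cells were challenged with compound in the presence of 1 nM R5020 final for 16 hr at 37C; B/G FRET substrate, 2 hr room temperature, fluorescence.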

[19] = qHTS assay to identify small molecule antagonists of the TGF-beta/Smad signaling pathway - cell viability counter screen (AID 1346824); further: nearly all actives have a fitted effect of over 50% in size
Procedure, shortened: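 Cytotoxicity counter-screen run in the same wells as the beta-lactamase Smad reporter read: CellTiter-Glo luminescence after 30 min at room temperature. HEK 293T SBE-bla cells had 5 hr compound exposure at 37 C with TGF-beta1 (0.25 ng/mL stock).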

[20] = target: Estrogen receptor (Homo sapiens) (UniProt P03372); assay: qHTS assay to identify small molecule agonists of the estrogen receptor alpha (ER-alpha) signaling pathway in the presence of an antagonist (AID 1259383; calls by dose curve; further: nearly all actives have a fitted effect of over 15% in size; further: potency means the concentration at half of the fitted maximal effect; on activation: top concentration of the series differs between compounds)
Estrogen receptor (Homo sapiens), sequence (P03372 whole entry, looked up): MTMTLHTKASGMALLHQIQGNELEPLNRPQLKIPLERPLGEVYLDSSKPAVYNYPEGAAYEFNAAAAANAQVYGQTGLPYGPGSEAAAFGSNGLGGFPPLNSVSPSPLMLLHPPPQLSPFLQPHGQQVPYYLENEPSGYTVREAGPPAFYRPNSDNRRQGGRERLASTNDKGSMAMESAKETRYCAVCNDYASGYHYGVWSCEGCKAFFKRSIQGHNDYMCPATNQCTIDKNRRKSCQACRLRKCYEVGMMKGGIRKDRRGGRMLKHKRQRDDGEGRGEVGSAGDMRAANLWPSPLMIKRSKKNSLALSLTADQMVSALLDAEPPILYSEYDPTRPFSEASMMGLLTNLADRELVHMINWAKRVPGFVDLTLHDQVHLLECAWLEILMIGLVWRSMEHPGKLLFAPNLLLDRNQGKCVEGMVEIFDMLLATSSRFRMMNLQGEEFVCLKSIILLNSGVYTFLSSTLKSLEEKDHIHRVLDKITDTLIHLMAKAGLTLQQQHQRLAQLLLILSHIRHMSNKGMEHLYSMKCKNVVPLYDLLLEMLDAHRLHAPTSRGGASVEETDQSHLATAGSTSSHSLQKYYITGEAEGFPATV
Procedure, shortened: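 Agonist-mode confirmation in the presence of the ER antagonist ICI-182,780 at 10.0nM final. Breast-derived VM7Luc4E2 reporter cells were exposed to compounds for 22hr, and ERE-driven luciferase was quantified by luminescence.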

Measured: Potency

C[C@]12CCC(=O)C=C1CC[C@@H]1[C@@H]2[C@@H](O)C[C@@]2(C)[C@H]1CC[C@]2(O)C(=O)CO
active: [7] 246 nM and 150 nM | [11] 30.9 µM
inactive: [1] | [2] | [3] | [4] | [5] | [6] | [8] | [9] | [10] | [12] | [13] | [14] | [15] | [16]

COc1ccccc1OCC(O)CO (stereo not given)
inactive: [1] | [2] | [3] | [4] | [5] | [6] | [7] | [8] | [17] | [9] | [10] | [11] | [18] | [13] | [19] | [14] | [15]

CC(=O)OCc1ccccc1
inactive: [1] | [2] | [3] | [4] | [5] | [6] | [7] | [8] | [17] | [9] | [10] | [11] | [18] | [12] | [13] | [19] | [14] | [15] | [16]
139 nM (active) and inactive: [20]

CCCCCCCCCCCC(=O)OC
inactive: [1] | [2] | [3] | [4] | [5] | [6] | [8] | [20] | [17] | [9] | [10] | [11] | [18] | [12] | [13] | [19] | [14] | [15] | [16]

CCOCCOCCOCCO
inactive: [1] | [2] | [3] | [4] | [5] | [6] | [8] | [17] | [9] | [10] | [11] | [18] | [12] | [13] | [14] | [15]

C=CCCCCCCCCC(=O)O
inactive: [1] | [2] | [3] | [5] | [6] | [8] | [17] | [9] | [10] | [11] | [18] | [12] | [13] | [14] | [15]

CCCCOC(=O)c1ccc(N)cc1
inactive: [1] | [2] | [3] | [5] | [6] | [8] | [20] | [9] | [10] | [11] | [13] | [19] | [14] | [15]

C[C@]12CC[C@@H]3c4ccc(O)cc4CC[C@H]3[C@@H]1C[C@@H](O)[C@@H]2O
active: [2] 13.7 µM and 5.96 µM | [3] 4.3 nM and 3 nM
inactive: [1] | [5] | [8] | [9] | [10] | [11] | [12] | [13] | [19] | [14] | [15]

Brc1ccc(Br)c(Br)c1
inactive: [1] | [2] | [4] | [5] | [6] | [8] | [20] | [17] | [9] | [10] | [11] | [18] | [13] | [14] | [15]

CCCCCCCCCCN
inactive: [1] | [2] | [3] | [4] | [5] | [6] | [8] | [9] | [10] | [11] | [18] | [12] | [13] | [14] | [15]

CCCCCCCCCCO
inactive: [1] | [2] | [3] | [5] | [6] | [8] | [20] | [9] | [10] | [11] | [18] | [13] | [19] | [14] | [15] | [16]

Cc1ccc(C(C)C)c(O)c1
inactive: [1] | [2] | [3] | [4] | [5] | [6] | [8] | [20] | [10] | [11] | [18] | [12] | [13] | [14] | [15]

CN(C)CCOC(=O)COc1ccc(Cl)cc1
inactive: [1] | [2] | [3] | [4] | [5] | [6] | [8] | [9] | [10] | [11] | [18] | [13] | [19] | [14] | [15]

N#Cc1ccccc1
inactive: [1] | [2] | [3] | [4] | [5] | [6] | [8] | [9] | [10] | [11] | [18] | [12] | [13] | [19] | [14] | [15] | [16]

COc1ccc([N+](=O)[O-])cc1N
inactive: [1] | [2] | [3] | [4] | [5] | [6] | [8] | [20] | [11] | [18] | [13] | [19] | [14] | [15]

CCO[Si](CCC#N)(OCC)OCC
inactive: [1] | [2] | [3] | [4] | [5] | [6] | [8] | [20] | [10] | [11] | [18] | [12] | [13] | [19] | [14] | [15]

COc1ccc(CCC(C)=O)cc1
inactive: [1] | [2] | [3] | [4] | [5] | [6] | [8] | [9] | [10] | [11] | [18] | [13] | [19] | [14] | [15]

OCc1cccc(Oc2ccccc2)c1
active: [18] 54.5 µM
inactive: [1] | [2] | [4] | [5] | [6] | [7] | [8] | [17] | [9] | [10] | [11] | [12] | [13] | [19] | [14] | [15]
